In PubChem BioAssay AID1963315 (National Center for Advancing Translational Sciences (NCATS), 2024):
Records with an inconclusive call do not appear. The source made the active and inactive calls. The call rests on the fitted dose curve.

Molecular target: Tyrosine-protein kinase ABL1 (Homo sapiens) (UniProt P00519)
Assay: ABL1 kinase (ABL1-N-HiBiT) SDR gain of signal screen
Details: Purified ABL1-N-HiBiT enzyme, Nano-Glo HiBiT luminescence, 30 min compound incubation; series mostly up to 32.9 µM
Text: National Center for Advancing Translational Sciences (NCATS),
National Institute of Health (NIH), Maryland
Discovery and optimization of novel protein-binding ligands underlies many of the methods and applications of biology, drug discovery, clinical diagnostics, and environmental toxicology. Assays for detecting the interaction of, for example, a molecule with a macromolecular target also referred to here as the target of interest (TOI) is dependent on a compatible output technology. Depending on the nature and knowledge surrounding the TOI, whether a receptor, enzyme, regulatory subunit or scaffold, or a sequence-defined nucleic acid folded into a complex tertiary structure, assay strategies can vary widely.
Here we exploit ligand-biased changes in the structural dynamics of the target protein to control reporter alpha complementation allowing a non-competitive, non-functional, non-separation measure of ligand-target interaction.
Secondly, we show the specificity and sensitivity of the SDR for the Abelson tyrosine kinase (ABL1) compared to the serine/threonine protein kinase A, using an enriched chemical library of 128 compounds selected, in part, for activity annotated with ABL1 kinase activity using the Pharos database (3).
(1) A. S. Dixon et al., NanoLuc Complementation Reporter Optimized for Accurate Measurement of Protein Interactions in Cells. ACS Chem Biol 11, 400-408 (2016).
Chemistry & Biology, 19, 1060 - 1072 (2012).
(3) K. J. Kelleher et al., Pharos 2023: an integrated resource for the understudied human proteome. Nucleic Acids Res 51, D1405-D1416 (2023).
PROTOCOL TABLE (as described by Inglese J, Shamu CE and Guy RK. 2007)
SEQUENCE No. (e.g., 1, 2, 3, etc.); […] (e.g., C. elegans, Compounds, Incubation, Read, etc.); VALUE and DESCRIPTION.
1. Reagent. Dispense 4 uL ABL1-N-HiBiT enzyme per well at a final enzyme concentration of 10 nM in buffer without ATP (SDR assay) into columns 2-48 of four replicate Greiner 1536-well white, solid bottom high base, medium plates per assay. Dispense respective buffer without enzyme at 4 uL/well in column 1 of assay plates using BioRaptr 2.
2. Compounds. Library compounds added at 23 nL/well by pin transfer. DMSO neutral control and imatinib positive control added at 25 nL/well, transfer by Mosquito dispenser.
3. Incubation. Incubate enzyme and compounds at room temperature for 30 min, protected from light.
4. Reagent. (SDR assay) Add 3 uL/well of Nano-Glo HiBiT reagent (Promega) to assay plates with or without ATP.
5. Incubation. (SDR assay) Incubate enzyme solution and HiBiT reagent at room temperature for 10 min, protect from light.
6. Detector. (SDR assay) Luminescence measured using CCD-based camera (ViewLux) with settings as follows: Exposure, 1 sec; Gain, High; Speed, Slow; Binning, 2X.
Inglese J, Shamu CE and Guy RK, Reporting data from high throughput screening of small molecule libraries, Nature Chemical Biology, 2007, 3(8): 438-441. doi.org/10.1038/nchembio0807-438.

Chain of Tyrosine-protein kinase ABL1 (Homo sapiens) (P00519 whole entry, looked up): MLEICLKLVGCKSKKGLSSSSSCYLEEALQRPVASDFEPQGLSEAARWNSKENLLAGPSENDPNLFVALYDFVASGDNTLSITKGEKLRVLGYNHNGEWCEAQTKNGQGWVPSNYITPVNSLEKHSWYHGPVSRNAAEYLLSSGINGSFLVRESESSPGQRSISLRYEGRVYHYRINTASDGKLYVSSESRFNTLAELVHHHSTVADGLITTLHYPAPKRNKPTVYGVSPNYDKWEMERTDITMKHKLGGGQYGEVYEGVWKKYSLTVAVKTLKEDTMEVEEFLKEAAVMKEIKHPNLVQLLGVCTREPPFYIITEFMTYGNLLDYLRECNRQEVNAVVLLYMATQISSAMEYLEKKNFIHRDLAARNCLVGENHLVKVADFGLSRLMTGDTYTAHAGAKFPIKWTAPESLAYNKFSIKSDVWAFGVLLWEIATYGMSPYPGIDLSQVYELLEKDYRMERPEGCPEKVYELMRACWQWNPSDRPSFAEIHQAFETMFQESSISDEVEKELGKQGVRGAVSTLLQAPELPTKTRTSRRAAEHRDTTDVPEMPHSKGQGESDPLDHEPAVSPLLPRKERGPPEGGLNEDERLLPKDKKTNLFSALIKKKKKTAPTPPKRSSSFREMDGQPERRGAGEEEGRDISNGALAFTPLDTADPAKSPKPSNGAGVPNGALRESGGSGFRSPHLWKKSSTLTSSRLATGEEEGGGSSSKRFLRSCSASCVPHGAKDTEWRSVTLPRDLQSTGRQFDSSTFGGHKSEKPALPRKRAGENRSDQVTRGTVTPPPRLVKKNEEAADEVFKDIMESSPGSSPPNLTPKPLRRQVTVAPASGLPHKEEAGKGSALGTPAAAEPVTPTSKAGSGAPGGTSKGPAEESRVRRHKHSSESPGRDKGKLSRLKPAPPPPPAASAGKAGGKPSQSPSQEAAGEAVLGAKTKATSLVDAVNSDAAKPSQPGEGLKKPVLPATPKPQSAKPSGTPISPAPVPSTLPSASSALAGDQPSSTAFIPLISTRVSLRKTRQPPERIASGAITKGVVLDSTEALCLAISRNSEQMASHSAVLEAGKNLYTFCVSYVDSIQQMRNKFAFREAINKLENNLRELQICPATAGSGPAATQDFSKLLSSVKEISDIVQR

Potency, active:
Cc1ccc(-n2nc(C(C)(C)C)cc2NC(=O)NCc2cc(F)ccc2Oc2ccc3c(cnn3CCO)c2)cc1 67.9 nM, COc1cc(N2CCOCC2)ccc1Nc1ncc(Cl)c(Nc2ccccc2NS(C)(=O)=O)n1 5400 nM, Cc1cc(Nc2ncc3c(n2)N(C)C(=O)N(c2cc(NC(=O)c4cccc(C(F)(F)F)c4)ccc2C)C3)n(C)n1 31.2 nM, Oc1ccc(-c2ccc(-c3cc(Nc4cccc(CNC5CC5)c4)n[nH]3)cc2)c(O)c1 9600 nM, CN1CCN(Cc2ccc(-c3cnc4[nH]cc(-c5ccc6[nH]ccc6c5)c4c3)cc2)CC1 331 nM, Cc1nc2ccc(-n3ncc(C(=O)c4cc5ccccc5[nH]4)c3N)cc2[nH]1 3930 nM, CCCCNc1ncc2c(-c3ccc(S(=O)(=O)N4CCOCC4)cc3)nn(C3CCC(O)CC3)c2n1 (stereo not given) 1520 nM, CCOc1ccn(-c2ccc(F)cc2)c(=O)c1C(=O)Nc1ccc(Oc2ccnc(N)c2Cl)c(F)c1 4160 nM, C=CC(=O)N1CCC(Oc2cc3c(Nc4ccc(Cl)c(Cl)c4F)ncnc3cc2OC)CC1 10800 nM, CN1CCN(CCOc2cc(OC3CCOCC3)c3c(Nc4c(Cl)ccc5c4OCO5)ncnc3c2)CC1 12.5 nM, C#Cc1cccc(Nc2ncnc3cc4c(cc23)OCCOCCOCCO4)c1 5880 nM, CCN1CCN(Cc2ccc(NC(=O)c3ccc(C)c(NC(=O)c4cncc(-c5cccs5)c4)c3)cc2C(F)(F)F)CC1 5.22 nM, COc1ccccc1-c1c[nH]c2ncc(-c3cncc(C(=O)N(C)C)c3)cc12 3.04 nM, CCn1c(=O)c(-c2ccc(Cl)cc2Cl)cc2cnc(Nc3ccc(N4CCNCC4)c(F)c3)nc21 6.77 nM, c1ccc2c(-c3cnn4cc(-c5ccc(N6CCNCC6)cc5)cnc34)ccnc2c1 148 nM, Cc1cc(Nc2ncc3cc(-c4c(Cl)cccc4Cl)c(=O)n(C)c3n2)ccc1F 4.94 nM, O=c1cc(N2CCOCC2)nc2c3ccccc3ccn12 8550 nM, c1ccc(-c2oc3ncnc(NC[C@@H]4CCCO4)c3c2-c2ccccc2)cc1 4290 nM

Potency, inactive:
Cc1cc(F)ccc1-c1nc(NC(CO)CO)nc2c1ccc(=O)n2-c1c(F)cccc1F, Cn1sc(=O)n(Cc2ccccc2)c1=O, N#Cc1ccc2ncnc(NCCc3ccccc3)c2c1, Cc1ccccc1-n1c([C@H](C)Nc2nc(N)nc3nc[nH]c23)nc2cccc(C)c2c1=O, Nc1nc(NCCNc2ncc(-n3ccnc3)c(-c3ccc(Cl)cc3Cl)n2)ccc1[N+](=O)[O-], COc1ccc(CNC(=O)Nc2ncc([N+](=O)[O-])s2)cc1, Cc1cccc(/C=N/Nc2cc(N3CCOCC3)nc(OCCc3ccccn3)n2)c1, Cc1[nH]c2ccccc2c1C1=C(NCCc2ccc(F)cc2)C(=O)N(C)C1=O, CCNC(=O)Nc1ccc(-c2nc3c(c(N4CCOC[C@@H]4C)n2)CCN(c2ncccn2)C3)cc1, COc1ccc(-n2c(C)c([N+](=O)[O-])c3ccc(O)cc32)cc1, CC(C)CCN1c2nc(Nc3cc(F)c(O)c(F)c3)ncc2N(C)C(=O)C1C (stereo not given), O=C(NCCO)c1cccc(-c2cc(Nc3ccc(OC(F)(F)F)cc3)ncn2)c1, O=S(=O)(/N=C/c1c(O)ccc2ccccc12)c1cccs1, CO[C@H]1/C=C/O[C@@]2(C)Oc3c(C)c(O)c4c(O)c(c(/C=N\N5CCN(C6CCCC6)CC5)c(O)c4c3C2=O)NC(=O)/C(C)=C\C=C\[C@H](C)[C@H](O)[C@@H](C)[C@@H](O)[C@@H](C)[C@H](OC(C)=O)[C@@H]1C, Cc1[nH]nc2ncc(C(=O)N3CCC[C@H]3c3ccc(Cl)cc3)cc12, Cc1sc2c(c1C)C(c1ccc(Cl)cc1)=N[C@@H](CC(=O)Nc1ccc(OCCOCCOCCOCCNc3cccc4c3C(=O)N(C3CCC(=O)NC3=O)C4=O)cc1)c1nnc(C)n1-2 (stereo not given in full), FC(F)(F)c1ccc(/C=C/c2nc(COc3ccc(CCCCn4ccnn4)cc3)co2)cc1, Cc1c(Cl)cccc1S(=O)(=O)Nc1nc(NCCc2ccccc2)nc2c1CN(Cc1ccccc1)CC2, Cc1cc(F)ccc1-c1nc(NCCN=C(N)NC#N)nc2c1ccc(=O)n2-c1c(F)cccc1F, CC(C)(NS(=O)(=O)c1ccc2c(Cl)cnc(N=C(N)N)c2c1)C(=O)O, Nc1ncccc1-c1nc2ccc(-c3ccccc3)nc2n1-c1ccc(C2(N)CCC2)cc1, Cc1ccc(NC(=O)N2CCN(c3nc(N)nc4sc(-c5cccnc5)nc34)CC2)cc1
